For eight compounds, growth results are on record in PubChem BioAssay (NCI).

The structures appear in SMILES notation. About 83,000 compounds went through this panel and 20% of them were active in at least one assay; those are over-represented in the sample as a whole.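 Each cell line was grown in a 96-well plate and treated with one concentration of compound for 48 hours. Values below 10 were considered active.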 Values without a mark were called inactive. The source made the active and inactive calls.

Holding throughout (experiment): NCI-60 one-dose screen, 48 h (100 = growth as untreated, 0 = no growth, -100 = all killed)
What all share (conditions): 10 µM unless noted

Experiment [1] concerns HCT-15 colon.
Experiment [2] relates to HT29 colon.
In experiment [3] the test system is SNB-75 CNS.
In experiment [4] the test system is SNB-19 CNS.
Experiment [5] deals with U251 CNS.
Experiment [6] has as its system PC-3 prostate.
For experiment [7], the system named is SK-MEL-5 melanoma.
In experiment [8] the test system is UACC-62 melanoma.
For experiment [9], the system named is LOX IMVI melanoma.
The test system of experiment [10] is SK-MEL-28 melanoma.
Experiment [11] concerns SK-MEL-2 melanoma.
Experiment [12] concerns EKVX NSCLC.
Experiment [13] has as its system SN12C renal.
In experiment [14] the test system is UO-31 renal.
For experiment [15], the system named is TK-10 renal.
Experiment [16] relates to ACHN renal.
Experiment [17] concerns CAKI-1 renal.
The test system of experiment [18] is A498 renal.
In experiment [19] the test system is CCRF-CEM leukemia.
Experiment [20] concerns MOLT-4 leukemia.

For `O=C1NC(=C(Cl)Cl)/C(=N/S(=O)(=O)NCCc2c[nH]c3ccccc23)N1`, the growth in experiment [1] is 98.6%; in experiment [2], 15%; in experiment [3] it was 78.5%; in experiment [4] it was 53.9%; in [5] it was 33.8%; in experiment [6] it was 83.5%. Besides, the growth in experiment [7] was 74.3%; in experiment [8], 61.2%; in experiment [9] it was 29.8%; in [10], 84%; in experiment [11], 46.2%; in experiment [12] it was 101%. Also, the growth in experiment [13] is 35.2%; in experiment [14], 71.6%; in experiment [15], 109%; in [16], 88.4%; in experiment [17] it was 83.7%; in experiment [18] it was 71.5%. The growth is 7.47% (active) in experiment [19] and 18% in [20].

With `CN1CCN(Cc2ccc(NC(=O)c3cncc(C#Cc4cnn5ccccc45)c3)cc2C(F)(F)F)CC1`, the growth in [1] is 0.133% (active); in [2], 4.53% (active); in experiment [3] it was 13.6%; in experiment [4], 5.8% (active); in experiment [5] it was 7.18% (active); in experiment [6] it was -4.22% (active). Moreover, the growth is 14.9% in experiment [7]; 13.8% in experiment [8]; -39.6% (active) in experiment [9]; 25% in experiment [10]; -27% (active) in [11]; -3.23% (active) in experiment [12]. The growth in experiment [13] was -1.07% (active); in [14] it was -9.3% (active); in experiment [15], 7.73% (active); in experiment [16] it was 2.54% (active); in experiment [17], -9.06% (active); in experiment [18], -11.7% (active). For the same compound, the growth in [19] is 6.17% (active); in [20], 1.84% (active).

As for `CCOC(=O)c1c(C)nn(CC(O)c2ccccc2)c1NC(=O)Nc1cccc(F)c1` (stereo not given), the growth in experiment [1] is 85.2%; in experiment [2], 96%; in [3], 77.3%; in experiment [4] it was 94.8%; in experiment [5] it was 93.4%; in [6], 76.8%. In addition, the growth was 94.7% in experiment [7]; 77.2% in experiment [8]; 95% in [9]; 104% in experiment [10]; 90.9% in experiment [11]; 91.2% in [12]. Besides, the growth in experiment [13] is 84.1%; in [14], 74.8%; in experiment [15] it was 110%; in experiment [16], 89.7%; in experiment [17], 83.4%; in experiment [18] it was 70.9%. Moreover, the growth was 89.3% in [19] and 88.7% in experiment [20].

In the case of `CCCCCCCCCCCCCCCCOC(=O)c1c(C)[nH]c(/C=C2\N=C(c3ccc[nH]3)C=C2OC)c1C`, the growth in experiment [1] is 56.3%; in experiment [2], 13.6%; in experiment [3], 51.4%; in experiment [4], 84.6%; in experiment [5], 41.7%; in experiment [6] it was 45.6%. Further, the growth in [7] was -80.8% (active); in experiment [8] it was -15.3% (active); in experiment [9] it was -83.9% (active); in experiment [10] it was 51.1%; in [11] it was -25.9% (active); in experiment [12] it was 68.3%. Besides, the growth in experiment [13] was 55.9%; in experiment [14] it was 30.4%; in [15], 18.8%; in experiment [16], 48.8%; in experiment [17] it was 15.4%; in [18] it was 33.9%. Moreover, the values for the growth in experiment [19] and in [20] were 50.4% and 91.9%, respectively.

On to `CC1=CCC[C@@H]2C1(C)CC[C@H](C)[C@@]2(C)CC1=CC(=O)C(SC(C)(C)C)=CC1=O` (stereo not given in full), for which the growth was 86.4% in experiment [1]; 77% in [2]; 77.4% in [3]; 94.5% in experiment [4]; 85% in experiment [5]; 56.1% in experiment [6]. Moreover, the growth in experiment [7] was 78.4%; in experiment [8], 67.1%; in experiment [9], 74.6%; in [10], 94.2%; in experiment [11], 97.3%; in experiment [12], 70.7%. For the same compound, the growth is 86.8% in experiment [13]; 66.2% in [14]; 98.8% in [15]; 77.5% in [16]; 78.4% in [17]; 88.6% in [18]. For the same compound, the growth in experiment [19] is -23.5% (active); in [20] it was 36%.

In the case of `O=C(Cn1nnc2ccccc21)Nc1ccc(-c2nc3ccccc3s2)cc1`, the growth was 91.5% in experiment [1]; 101% in experiment [2]; 106% in experiment [3]; 103% in experiment [4]; 89.6% in [5]; 83.3% in experiment [6]. Moreover, the growth is 74.3% in experiment [7]; 97.1% in [8]; 84.2% in [9]; 102% in experiment [10]; 101% in [11]; 78.2% in experiment [12]. Also, the growth in experiment [13] is 101%; in [14] it was 86.5%; in experiment [15], 94.8%; in experiment [16] it was 110%; in experiment [17], 85.5%; in [18], 85.1%. Besides, the figures for the growth in experiment [19] and in experiment [20] were 69.7% and 61.6%, respectively.

For the compound `COc1ccc(/C(C)=C(\c2ccc(Cl)cc2)c2ccc(OCCN3CCCC3)cc2)cc1`, the growth was 7.96% (active) in experiment [1]; -18.1% (active) in [2]; 91.4% in experiment [3]; 52.1% in [4]; 19.4% in [5]; 32.7% in [6]. The growth in experiment [7] was -63.2% (active); in experiment [8], -0.373% (active); in [9] it was -46.5% (active); in experiment [10] it was -16.8% (active); in experiment [11] it was 40.6%; in experiment [12] it was 61.2%. Further, the growth in experiment [13] was 66.5%; in [14] it was 35.2%; in experiment [15] it was 69.5%; in experiment [16], 60.1%; in experiment [17] it was 24.4%; in experiment [18] it was 79.1%. Also, the growth was 29.1% in experiment [19] and 23.4% in experiment [20].

Regarding `CCN1C(=O)N(CC)C2C1NN=c1s/c(=C3\C(=O)N(CCc4ccccc4)c4ccccc43)c(=O)n12` (stereo not given), the growth in [1] is 10.7%; in [2], 0.473% (active); in experiment [3], -4.86% (active); in experiment [4], 23.3%; in experiment [5] it was 14.5%; in experiment [6] it was 20.5%. Moreover, the growth in experiment [7] is 7.69% (active); in [8] it was 28.1%; in experiment [9], 10.9%; in experiment [10] it was 43.6%; in experiment [11] it was 54.7%; in experiment [12], 43.6%. The growth was 17.8% in experiment [13]; 45.4% in experiment [14]; 64.1% in [15]; 25.5% in experiment [16]; 27.7% in experiment [17]; -3.18% (active) in experiment [18]. Also, the growth is 5.65% (active) in experiment [19] and 10.3% in experiment [20].
